# Test results reported in article PMC4336329 (PLoS ONE, 2015).
# The campaign covered roughly 310,000 compounds. About 14,000 (4.5%) showed an effect of 50% or more. The effect is printed as a negative number. This excerpt belongs to a sample that is enriched for strong results.
# Molecular target: human ether-à-go-go-related gene (hERG) potassium channel (human, UniProt Q12809)
# Experiment: primary screen, population patch clamp on CHO cells stably expressing hERG; higher = less effect of the substance
# 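Further: peak tail current of the secondary pulse compared with the same well before compound.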
# Sequence of human ether-à-go-go-related gene (hERG) potassium channel (Q12809 whole entry, looked up): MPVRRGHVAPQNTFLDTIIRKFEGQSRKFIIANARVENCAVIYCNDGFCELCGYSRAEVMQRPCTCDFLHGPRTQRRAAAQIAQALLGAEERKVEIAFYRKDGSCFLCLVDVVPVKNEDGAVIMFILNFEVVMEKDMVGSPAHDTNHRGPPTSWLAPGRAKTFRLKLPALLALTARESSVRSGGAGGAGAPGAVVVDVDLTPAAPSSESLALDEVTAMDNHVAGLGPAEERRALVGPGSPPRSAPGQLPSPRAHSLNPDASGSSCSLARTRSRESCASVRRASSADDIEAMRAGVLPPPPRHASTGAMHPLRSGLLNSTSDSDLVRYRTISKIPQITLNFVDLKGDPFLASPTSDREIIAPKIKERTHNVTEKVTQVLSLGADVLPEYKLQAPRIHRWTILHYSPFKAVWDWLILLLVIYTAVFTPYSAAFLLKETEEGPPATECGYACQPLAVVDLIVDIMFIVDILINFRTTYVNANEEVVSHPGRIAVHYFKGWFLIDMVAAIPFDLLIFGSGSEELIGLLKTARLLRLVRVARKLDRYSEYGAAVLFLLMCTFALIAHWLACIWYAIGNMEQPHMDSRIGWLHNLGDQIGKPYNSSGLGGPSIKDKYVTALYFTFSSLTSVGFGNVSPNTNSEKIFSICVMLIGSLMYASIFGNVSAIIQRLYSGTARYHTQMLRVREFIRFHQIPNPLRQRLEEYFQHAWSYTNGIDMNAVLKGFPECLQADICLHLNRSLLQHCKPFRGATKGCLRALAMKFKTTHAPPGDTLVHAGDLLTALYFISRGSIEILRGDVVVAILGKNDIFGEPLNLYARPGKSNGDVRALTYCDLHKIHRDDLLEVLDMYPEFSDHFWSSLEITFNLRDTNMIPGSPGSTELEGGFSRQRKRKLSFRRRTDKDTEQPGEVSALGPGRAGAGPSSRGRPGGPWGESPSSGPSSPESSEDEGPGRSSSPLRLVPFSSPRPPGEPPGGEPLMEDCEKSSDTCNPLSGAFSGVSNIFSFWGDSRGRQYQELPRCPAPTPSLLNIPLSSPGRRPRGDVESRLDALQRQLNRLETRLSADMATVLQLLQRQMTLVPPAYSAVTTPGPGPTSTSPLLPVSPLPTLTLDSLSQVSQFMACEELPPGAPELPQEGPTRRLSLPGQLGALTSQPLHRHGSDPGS
row,Structure (SMILES),"hERG current change (%, negative = inhibition) at 10uM"
1,CCc1c(O)nc(SCC(N)=O)n(-c2ccccc2F)c1=O,7.56%
2,Cc1ccc2c(c1)C(c1ccccc1)=NCC(=O)N2,-12.8%
3,COc1cccc(OCCOc2ccc(/C=C3\C(=N)N4N=C(S(C)(=O)=O)SC4=NC3=O)cc2OC)c1,23.4%
4,COCCN(Cc1ccccc1)C(=S)Nc1ccc(Cl)cc1,11.1%
5,CCCn1c(N2CCN(CC(=O)Nc3ccc4c(c3)OCCO4)CC2)nc2ccccc21.Cl,-60.4%
6,O=C(c1cccc(F)c1)N1CCN(c2cc(N3CCCCC3)c(F)cc2[N+](=O)[O-])CC1,0.466%
7,CCOC(=O)C1CCCN(C/C=C/c2ccccc2)C1 (centres unmarked),-24.5%
8,FC(F)(F)c1cc(-c2ccco2)nc(N2CCN(c3ccccc3)CC2)n1,1.67%
9,CC1CCCC/C1=N/Nc1ccc([N+](=O)[O-])cc1[N+](=O)[O-] (centres unmarked),-1.11%
10,COc1ccc(Nc2nc(N)nc(CN3CCC(C)CC3)n2)cc1,-75.4%
11,CCOC(=O)c1ccccc1NC(=O)c1c(O)[nH]c(=S)[nH]c1=O,15.6%
12,COCCN1CCCC(CNCc2cn(C)nc2-c2ccc(Oc3ccccc3)cc2)C1 (centres unmarked),-33.2%
13,COc1ccc(-c2cc(C)no2)cc1S(=O)(=O)N1CCN(c2ccccc2F)CC1,3.36%
14,CCOC(=O)c1c(N)n(Cc2ccco2)c2nc3ccccc3nc12,-61.9%
15,COc1ccc(Cc2nnc(SCC(=O)Nc3ccc(N4CCOCC4)cc3)n2C)cc1,8.93%
16,O=C(O)c1ccc2c3c(cccc13)C(=O)N(c1cccc3ccccc13)C2=O,34.3%
17,OCCc1ccc(O)c(-n2nc3ccccc3n2)c1,-17.1%
18,COc1ccc(-c2nc(C#N)c(NCC3CCCO3)o2)cc1OC (centres unmarked),6.28%
19,COc1ccc(OC)c(NC(=O)C(C)Oc2ccc(Br)cc2)c1 (centres unmarked),5.96%
20,Cc1ccc2nc(N/N=C/c3ccco3)cc(C)c2c1,-64.3%
21,Cn1c(-c2ccc(F)cc2)cnc1SCC(=O)N1CCCc2ccccc21,-24.8%
22,COCCN(CCOC)c1nc(-c2ccc([N+](=O)[O-])cc2)nc2ccccc12,-34.3%
23,OCC1(CCCc2ccccc2)CCN(Cc2ccc(F)cc2)CC1,-72.9%
24,CCCc1cc(N2CCN(C(=O)c3ccco3)CC2)n2c(nc3ccccc32)c1C#N,-56.1%
25,Cc1cccc[n+]1CCCCCCCCCC[n+]1ccccc1C.[Br-],37.8%
26,O=C(/C=C/c1ccco1)N/C(=C\c1ccco1)C(=O)NCCc1nc2ccccc2[nH]1,-22.6%
27,CCN(CC)S(=O)(=O)c1cc(C(=O)O)ccc1Cl,11%

row,Structure (SMILES),"hERG current change (%, negative = inhibition) at 10uM"
1,COc1ccc2c(c1)C(=O)[C@H](O)[C@@H](c1ccc(OC)c(Br)c1)O2,12.9%
2,Cl.O=C(CN1CCOCC1)NCc1ccc(F)cc1,21.6%
3,O=C(c1cc(-c2ccccc2)nc2ccccc12)N1N=C(C(F)F)CC1(O)C(F)F (centres unmarked),-13.2%
4,CC(C)Oc1ccc(C(CC(=O)N(C)CCC#N)c2ccc(F)cc2)cc1 (centres unmarked),-59.2%
5,COCCOC(=O)c1c(C)oc2ccc(O)c(CN3CCC(C)CC3)c12,-29.8%
6,Cc1ccc([N+](=O)[O-])c(OCCN2CCNCC2)c1.O=C(O)C(=O)O,-14.6%
7,CCc1ccc(OCC(=O)NNC(=O)c2nn(CC)c(=O)c3ccccc23)cc1,-57.9%
8,CC(C)C[C@@H](CO)N(Cc1ccccc1)S(=O)(=O)N(Cc1ccccc1)[C@@H](CO)CC(C)C,7.47%
9,Cc1ccc(S(=O)(=O)N2CCOCC2)cc1C(=O)Nc1ccc2c(c1)CCC2,-10.6%
10,OCCN1CCN(c2ncnc3c2c(-c2ccccc2)cn3-c2ccc(Br)cc2)CC1,-15.2%
11,O=S(=O)(c1cc(Cl)ccc1Br)N1CCCCC1,-22.9%
12,Cc1cc(NC(=O)CN2CCCCC2)no1.O=C(O)C(=O)O,18.8%
13,O=C(NCCCn1ccnc1)c1cc2nc(-c3ccc(Br)cc3)cc(C(F)(F)F)n2n1,-62.8%
14,O=C(CN1CCN(c2ccccc2)CC1)NCc1ccc(F)cc1,-11%
15,CCOc1ccc(S(=O)(=O)N2CCOCC2)cc1NC(=O)CSC(=S)N1CCCC1,-63%
16,COc1cc2ncnc(NCc3ccc(F)cc3)c2cc1OC,-52.5%
17,COc1cccc(OC)c1C(=O)NNS(=O)(=O)c1ccc2ccccc2c1,-5.2%
18,COc1ccc(/C(N)=N/OC(=O)c2ccc(C)c([N+](=O)[O-])c2)cc1OC,10.1%
19,CCOC(=O)c1ccc(NC(=O)NS(=O)(=O)c2ccc(C)cc2)cc1,10.9%
20,O=C(N/N=C\c1ccc(COc2ccc([N+](=O)[O-])cc2)o1)c1ccc(Cl)cc1,-67.6%
21,Cl.c1ccc(N2CCCCC2)c(NC2=NCCC2)c1,-15.5%
22,COc1ccc2c(c1)[nH]c1c(=O)n(/N=C/c3ccc(OC)c(CN4CCCCC4)c3)cnc12,-64.3%
23,Cc1nnc(SCC(=O)Nc2ccc(N3CCOCC3)cc2)n1-c1ccccc1,-14.5%
24,NC1=NC(=O)/C(=C\c2ccco2)S1,19.2%
25,CCC(C)NC(=O)CSc1nc2ccccc2c(=O)n1-c1c(C)n(C)n(-c2ccccc2)c1=O (centres unmarked),1.66%
26,Cc1cccc(NC(=O)CCn2nc(C)cc2C)c1,9.02%
